Autofluor counter = flagged as autofluorescent in microsphere protease counterscreen; fluorescence intensity (test concentration not listed); hit rate 3.1% among 360,000; compound autofluorescence counterscreen, microsphere flow cytometry; hits give high values; AID 624483; in the data active = fluorescence intensity above about 16000; inconclusive = no clear call, values can overlap the other calls
BoNT A protease = BoNT/A light chain protease inhibitors, primary screen, biochemical, flow cytometry, MLPCN library | Botulinum neurotoxin type A light chain protease (Clostridium botulinum A str. ATCC 3502) | multiplex microsphere protease substrate cleavage | inhibition, % at 10 µM | hit rate 0.17% among 360,000
BoNT-F LC inh = BoNT/F light chain protease inhibitors, primary screen, biochemical, flow cytometry, MLPCN library. Multiplex microsphere protease cleavage assay. hit rate 0.22% among 360,000. inhibition, % at 10 µM. Botulinum neurotoxin type F light chain protease (Clostridium botulinum); in the data active = inhibition above about 35%, passing the limit was not always enough; inconclusive = no clear call, values can overlap the other calls
Anthrax LF inh2 = Bacillus anthracis LF protease inhibitors, primary screen, biochemical, multiplex microsphere, MLPCN library | Lethal factor (Bacillus anthracis), P15917 | multiplex microsphere protease cleavage assay | inhibition, % at 10 µM | hit rate 0.12% among 360,000 | AID 588501, 2011
Target sequence (P15917 whole entry, looked up): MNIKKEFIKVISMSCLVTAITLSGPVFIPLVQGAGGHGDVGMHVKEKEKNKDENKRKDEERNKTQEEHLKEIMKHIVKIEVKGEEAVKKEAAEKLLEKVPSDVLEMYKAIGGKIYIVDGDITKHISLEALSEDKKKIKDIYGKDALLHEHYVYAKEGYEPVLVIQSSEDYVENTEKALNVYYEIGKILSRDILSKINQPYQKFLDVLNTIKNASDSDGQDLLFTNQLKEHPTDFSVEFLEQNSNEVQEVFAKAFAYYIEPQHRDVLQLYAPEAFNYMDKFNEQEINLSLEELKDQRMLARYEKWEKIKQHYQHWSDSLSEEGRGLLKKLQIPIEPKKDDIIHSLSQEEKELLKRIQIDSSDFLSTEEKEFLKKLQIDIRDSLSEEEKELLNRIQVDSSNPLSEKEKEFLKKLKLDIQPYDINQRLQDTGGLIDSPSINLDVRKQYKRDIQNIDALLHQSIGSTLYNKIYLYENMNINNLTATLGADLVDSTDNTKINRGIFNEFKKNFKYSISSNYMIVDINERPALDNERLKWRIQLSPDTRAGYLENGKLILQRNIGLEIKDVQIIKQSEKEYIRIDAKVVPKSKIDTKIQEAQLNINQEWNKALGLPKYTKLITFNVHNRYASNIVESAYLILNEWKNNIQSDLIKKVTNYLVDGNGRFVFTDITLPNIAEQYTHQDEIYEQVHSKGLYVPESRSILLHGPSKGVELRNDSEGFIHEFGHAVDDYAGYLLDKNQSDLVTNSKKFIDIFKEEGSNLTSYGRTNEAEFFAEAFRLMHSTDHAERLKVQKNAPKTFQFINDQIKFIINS
Hits are given with their value; . = inactive; ? = inconclusive; ! = not active in a repeat. Compounds with a hit are over-represented: about 3.5% of the library has one in this group of screens. Cut-off read from the data, not from the text of the source, unless noted: active = inhibition above about 30%; inconclusive = no clear call, values can overlap the other calls; inactive = below that.

SMILES	Autofluor counter	BoNT A protease	BoNT-F LC inh	Anthrax LF inh2
Cc1cc2nc(C)n(CCCN)c2cc1C	22118	.	.	.
O=C(Nc1ccc2c(c1)nc1n2CCSC1)c1ccccc1	21018	.	.	.
COC(=O)CNC(=O)CNC(=O)Nc1ccccc1	19345	?	.	.
COc1cc(CC(=O)N(CC(C)C)C2CCS(=O)(=O)C2)cc(OC)c1OC (stereo not drawn)	.	.	.	.
CCOC(=O)c1ccc(S(=O)(=O)N2CCN(S(=O)(=O)CC)CC2)cc1	.	.	.	.
CSc1nncc(=O)[nH]1	21213	.	.	.
Oc1ccc(-c2onc(C(F)(F)F)c2-c2cscn2)c(O)c1	.	.	.	.
O=C(/C=C/c1ccccc1Cl)NCCc1ccccc1	21242	?	.	.
CCN(C(=O)C1CCCN(c2ncnc3c2nc2n3CCCCC2)C1)c1cccc(Cl)c1 (stereo not drawn)	.	.	.	.
C=CCn1c(CNC(=O)c2ccco2)nnc1SCC(=O)Nc1cccc(Br)c1	24230	.	.	.
COc1cccc(-c2cc(C(=O)Nc3c(C)nn(Cc4ccccc4)c3C)no2)c1	.	.	.	.
Cc1ccc(S(=O)(=O)N2CCCCC2)cc1NC(=O)COC(=O)c1cccn1C	.	.	.	.
CCN(Cc1ccc(Br)s1)C(=O)CSc1nnc(C2CC2)n1C1CC1	.	.	.	.
CCCNS(=O)(=O)c1ccc(OCC(=O)NCCC2=CCCCC2)cc1	25068	.	.	.
Cc1nn(C2CCOC(C)(C)C2)c2c1C(c1ccc(OC(C)C)cc1)SCC(=O)N2 (stereo not drawn)	21930	.	.	.
CCOC(=O)c1nnn(-c2nonc2N)c1CSc1ccccc1	22923	.	.	.
CC1CCCCC1NC(=O)CSc1nnc(CC(=O)Nc2ccccc2F)n1C (stereo not drawn)	.	.	.	.
O=C(NCCCN1CCOCC1)C1COc2ccccc2O1 (stereo not drawn)	16494	.	.	.
Cc1ccc(Oc2nsnc2N2CCOCC2)cc1	20142	.	.	.
O=C(c1cccs1)n1cc(C(=S)N2CCOCC2)c2ccccc21	20879	.	.	.
CC(=O)c1ccccc1NC(=O)COC(=O)/C(=C/c1ccccc1)n1nnnc1C	.	.	.	.
CC(=O)Nc1cccc(OCC(=O)NS(=O)(=O)c2ccc(C)cc2)c1	23647	.	.	.
Cc1ccc(S(=O)(=O)c2nc(S(C)(=O)=O)sc2N2CCCCC2C)cc1 (stereo not drawn)	.	.	.	.
CN(C)C(CNc1nnnn1-c1ccccc1)c1ccco1 (stereo not drawn)	20446	.	.	.
O=C(Nc1c(-c2ccc3c(c2)OCO3)[nH][nH]c1=O)c1ccc2c(c1)OCO2	.	.	.	.
SMILES	Autofluor counter	BoNT A protease	BoNT-F LC inh	Anthrax LF inh2
O=C(O)c1cn(Cc2ccccc2)c2ccc(Cl)cc2c1=O	.	.	.	.
Cc1nc(NCC(c2ccccc2)N(C)C)c2c(C)c(C)sc2n1 (stereo not drawn)	.	.	.	.
COc1ccc2[nH]cc(/C=C/c3cc[n+](C)cc3)c2c1	.	.	.	.
CSc1ncnc2c1ncn2CCCN1CCN(c2ncccn2)CC1	.	.	.	.
COc1ccccc1NC(=O)N1CCC(c2nc3cc(C)c(C)cc3[nH]2)CC1	.	.	.	.
CCCCOc1cccc(-c2nnc(N)s2)c1	.	.	.	.
CCCc1cc(C(=O)OC)c(NC(=O)OCC)s1	18061	?	.	.
C=CCn1c(SCC#N)nnc1-c1ccc2ncccc2c1	.	.	?	.
Cc1nc(-c2c(C(F)(F)F)noc2-c2ccc(O)cc2O)cs1	17928	?	.	.
CCCCCn1c(CN2CCN(C(=O)OCC)CC2)nc2c1c(=O)[nH]c(=O)n2C	.	.	.	.
Cc1ccc(C2/C(=C(/O)c3ccccc3)C(=O)C(=O)N2CCN2CCOCC2)o1 (stereo not drawn)	20379	.	.	.
O=C(O)c1ccc(-c2ccc(OS(=O)(=O)c3ccccc3F)cc2)cc1	.	.	.	.
CC(=O)Nc1ccc(S(=O)(=O)N(C)CC(=O)NNc2c(F)c(F)cc(F)c2F)cc1	.	.	.	.
Nc1ccc(S(=O)(=O)N2CCCC2C(=O)O)cc1 (stereo not drawn)	.	.	.	.
O=C(OCc1ccccc1)N(CCF)c1cn(Cc2ccccc2)c(=O)n(Cc2ccccc2)c1=O	.	.	.	.
COc1ccccc1CCNC(=O)c1cccc(NC(=O)CC2SC(N3CCCCC3)=NC2=O)c1 (stereo not drawn)	.	.	.	.
COc1ccc(Nc2ccc3c(c2)=NC2(CCCCC2)[N+]=3[O-])cc1	.	.	.	.
N/C(=N\OS(=O)(=O)c1ccc(Br)cc1)c1ccncc1	21736	.	.	.
Nc1c(N=O)c(=O)[nH]c(=O)n1-c1ccccc1	.	.	?	.
CCOC(=O)c1cc(CC)sc1NC(=O)COC(=O)C1CCC1	.	.	.	.
O=S(=O)(c1ccc2c(c1)OCCO2)N1CCC(c2nc3ccc(Cl)cc3[nH]2)CC1	.	.	.	.
Cc1cc(C)c(S(=O)(=O)N2C[C@H]3CON(C)[C@H]3C[C@H]2c2ccc(N3CCCCC3)cc2)c(C)c1	34680	.	.	.
Cc1c(C)c(C)c(CN2CCCC2)c(C)c1C	.	.	.	.
COc1ccc(N2COC3c4cccc5cccc(c45)C32)cc1 (stereo not drawn)	20787	.	.	.
Cc1ccc(CN2CCC(=O)N2)cc1	.	.	.	.
SMILES	Autofluor counter	BoNT A protease	BoNT-F LC inh	Anthrax LF inh2
CC1CN(C(=O)Cn2cc(S(=O)(=O)CC(=O)N3CCOCC3)c3ccccc32)CC(C)O1 (stereo not drawn)	.	.	.	.
CCOc1ccc(NC(=O)CSc2ccccc2N)cc1	.	.	.	.
CCc1ccc2nc(NC(=O)C3CSC4(C)CCC(=O)N34)sc2c1 (stereo not drawn)	.	.	.	.
O=c1ccc(S(=O)(=O)N2CCCC2)cn1Cc1nc(-c2ccc(F)cc2)no1	57271	.	.	.
COc1cc2c(cc1NC(=O)C(C)N1CCN(S(=O)(=O)c3ccc(C)c(C)c3)CC1)oc1ccccc12 (stereo not drawn)	16646	.	.	.
COC(=O)C(Nc1ccccc1Cl)(c1cc(C)c(O)c(C)c1)C(F)(F)F (stereo not drawn)	.	.	.	.
O=C(CSc1nn(-c2ccccc2)c(=S)s1)NC(=O)NCc1ccco1	23530	.	.	.
Cc1ccc(S(=O)(=O)Cc2ccc(C(=O)N3CCN(c4ccccn4)CC3)o2)cc1	.	.	.	.
CCCCNC(=O)N(O)C1N(/N=C/c2ccccc2OC)C(=S)SC1(C)C (stereo not drawn)	.	.	61.7	.
COc1cccc(C(=O)N(Cc2nc(-c3ccc(C)cc3)no2)C(C)C)c1	23492	?	.	.
Cc1[nH]c2ccccc2c1C1(O)C(=O)N(C(C)C)c2ccccc21 (stereo not drawn)	23898	.	.	.
COC(=O)CSc1nnc(CNC(=O)c2cccc(C)c2)n1-c1ccccc1OC	22455	?	.	.
COc1nc(N)c(S(=O)(=O)c2ccc(C)cc2)cc1C#N	19122	.	.	.
C[C@H]1CN([C@@H](C)CO)C(=O)CCCn2nncc2CO[C@H]1CN(C)C(=O)c1ccccc1	.	.	.	.
O=C(O)CCC(=O)Nc1ccc(-c2csc(Nc3cccc4ccccc34)n2)cc1	.	.	.	.
O=C(CSc1nnc(-c2ccc(Br)cc2)o1)Nc1cccc2ccccc12	23146	.	.	.

Source: PubChem BioAssay
